A selection: hits, their analogues and other compounds. The true share with any hit is near 2.3%.
Hsp90 Hop PPI – qHTS Assay for Disrupters of an Hsp90 Co-Chaperone Interaction; AID 595, 2007; 0.44% of 71,000 active; AlphaScreen TPR2A-His6 binding biotin-Hsp90 C-terminal peptide; Potency, µM (top dose mostly 57 µM); Hsp90 C-terminal peptide / TPR2A (Hop) interaction, human; active means well fitted curve in either direction with a large enough effect; inconclusive means small, poorly fitted or top-dose-only effect, or another doubt
BRCT PPI red – qHTS Assay for Inhibitors of BRCT-Phosphoprotein Interaction (Red Fluorophore). Breast cancer type 1 susceptibility protein (Homo sapiens), P38398. BRCT-phosphopeptide binding, red fluorescence polarization. Potency, µM (top dose mostly 76.9 µM), most hits filed as inhibitors. 0.03% of 75,000 active
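Fluorescence polarization: 100 nM His-tagged BRCA1 BRCT with 100 nM TAMRA-labelled phospho-BACH1 decapeptide, phosphate buffer pH 7.3 with 150 mM NaCl, DTT, 0.01% Tween 20; 12 min RT. Binding inhibition seen as FP decrease.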
YjeE inh – qHTS Assay for Inhibitors of YjeE | tRNA threonylcarbamoyladenosine biosynthesis protein TsaE (Escherichia coli (strain … | purified YjeE enzyme, qHTS inhibition assay | Potency, µM | 0.05% of 71,000 active
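Fluorescence polarization of a BODIPY Texas Red–ADP probe (2 uM) bound to purified YjeE (10 uM) was read after 15 min room-temperature incubation with compounds. Loss of polarization marks inhibitors; ADP serves as titrated control.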
Tau filament bind – qHTS Assay for Tau Filament Binding | Potency, µM (doses to about 57.1 µM) | recombinant tau filaments, thioflavin S fluorescence, 15 h; filaments grown with octadecylsulfate alongside compound | Microtubule-associated protein tau (Homo sapiens), P10636 | 2% of 71,000 active;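 further: actives lower thioflavin S fluorescence by blocking filaments or displacing dye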
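Quantitative HTS: thioflavine S signal from ODS-induced tau filaments, excited at 450 nm, emission 510 nm. Conditions: 1 uM tau, 30 uM ODS, 15 h at 37 C, pH 7.4.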
BRCT inh green – qHTS Assay for Inhibitors of BRCT-Phosphoprotein Interaction (Green Fluorophore) | BRCA1 BRCT-phosphopeptide binding, green fluorescence polarization | Potency, µM (series often up to 76.9 µM), actives largely listed as inhibitors | 0.05% of 75,000 active | AID 875, 2007
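Fluorescence polarization: His-tagged BRCT (~35 kDa BRCA1 C-terminus, 250 nM) bound to 100 nM fluorescein-labeled phosphorylated 10-aa BACH1 peptide, pH 7.3 phosphate buffer with DTT and Tween 20. Compounds incubated 12 min at room temperature; inhibition read as lowered polarization.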
DNA Pol III inh – qHTS Assay for Inhibitors of DNA Polymerase III Holoenzyme System; reconstituted DNA polymerase III holoenzyme replication, biochemical; Potency, µM (titrated, usually from 57.1 µM); 0.25% of 71,000 active; AID 603, 2007
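Reconstituted *E. coli* holoenzyme (0.35 nM Pol III, 1 nM beta, 154 nM SSB, 2 nM primase) was preincubated with compound for 15 min at RT. Synthesis on 1.4 nM ssM13Gori ran 35 min, then was stopped with PicoGreen/EDTA and read as dsDNA fluorescence.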
Each line names hits and unclear results; the compound was inactive in the other large screens; ! = not confirmed by another sample. Unless noted, the call rests on the fitted dose curve; in most records, active means well fitted curve in the direction sought with a large enough effect; inconclusive means small, poorly fitted or top-dose-only effect, or another doubt; inactive means no such curve, though single readings can be large; an effect the other way counts as inactive or inconclusive.

N#C/C(=C\c1ccc(O)c(O)c1)C(=O)Nc1ccccc1	Hsp90 Hop PPI 10µM!
O=C(Oc1c(CN2CCOCC2)cc(Cl)c2cccnc12)c1ccc(F)cc1	Hsp90 Hop PPI 13µM
O=C1c2ccccc2C(Nc2ccc3nc(-c4cccnc4)[nH]c3c2)N1Cc1ccco1 (stereo not drawn)	none
CC(=O)OCC(=O)[C@@]1(O)[C@H](C)C[C@@H]2[C@H]3CCC4=CC(=O)C=C[C@]4(C)[C@]3(F)[C@@H](O)C[C@@]21C	none
Nc1ccccc1-c1nnc(SCc2ccccc2F)[nH]c1=O	Tau filament bind 15.8µM
CCOC(=O)c1sc(NC(=O)CSc2ncn[nH]2)c(C#N)c1C	none
CN1CCc2cc(NC(=O)Nc3cccnc3)ccc21	none
CCN(CC)c1ccc(NC(=O)c2cnc3ccccn3c2=O)c(C)c1	none (no result: Hsp90 Hop PPI, YjeE inh, Tau filament bind, DNA Pol III inh)
Cc1ccc(O)c(C(=O)CC(=O)c2cccc(F)c2)c1	Tau filament bind 2µM
COc1ccc(-n2c(=O)c(-c3ccc(Cl)cc3)nc3cnc(N4CCNCC4)nc32)cc1	Tau filament bind 4µM
COc1ccc(Cn2c(-c3ccco3)nc3oc4ccccc4c(=O)c3c2=O)cc1	none
CCN(CC)CC[n+]1ccc2c(C)c3[nH]c4ccccc4c3c(C)c2c1	DNA Pol III inh 3.98µM
CCCc1cc(=O)[nH]c(Nc2ccc(N3CCCCC3)cc2)n1	Tau filament bind 25.1µM
CN1C(=O)CC(N2CCC(c3nc4ccccc4[nH]3)CC2)C1=O (stereo not drawn)	Tau filament bind 20µM
CCn1c(=O)c(C(=O)CN2CCCc3ccccc32)c(N)n(Cc2ccccc2)c1=O	Tau filament bind 25.1µM
CCN(CC)CCNC(=O)c1ccc(Cc2nc3ccccc3[nH]2)cc1	none (no result: Hsp90 Hop PPI, YjeE inh, Tau filament bind, DNA Pol III inh)
O=C1c2ccccc2C(Nc2cccnc2)N1Cc1ccc2c(c1)OCO2 (stereo not drawn)	none
CC[C@H](C)N(C)C(=O)c1cc2ccccc2c(-c2ccccc2Cl)n1	Tau filament bind inconclusive
Cc1cc(-c2nnc(-c3ccccc3)c(-c3ccccc3)n2)c(C)o1	Tau filament bind 15.8µM
CCOC(=O)c1cnn2c(C(F)(F)F)cc(-c3ccccc3)nc12	Tau filament bind 12.6µM
COC(=O)[C@@H]1CC[C@H](C)[C@@H](c2ccc(C)cc2)N1C(=O)c1ccc(/C=N\OC[C@@H]2O[C@H](c3ccccc3)C=C[C@@H]2Oc2ccc(OC)cc2)cc1	none (no result: Hsp90 Hop PPI, YjeE inh, Tau filament bind, DNA Pol III inh)
CN1CCc2c(sc3c2c(=O)n(-c2ccccc2)c2nnc(SCc4ccc(F)cc4)n32)C1	Tau filament bind 3.98µM
O=c1cc(-c2ccccc2)oc2cc(O)c(O)c(O)c12	Hsp90 Hop PPI inconclusive, Tau filament bind 4µM
Oc1cc(Cc2ccccc2)cnc1CN1CCCCC1	none
CCCCOc1ccc(-c2nnn(C(C)(C)C(=O)OC)n2)cc1	Hsp90 Hop PPI 25µM
C[C@@H](c1ccccc1)N1C(=O)[C@H]2[C@H]3[C@H](O)[C@H](O)C/C(=N/OCc4ccccc4)[C@H]3CC[C@@H]2C1=O	none (no result: Hsp90 Hop PPI, YjeE inh, Tau filament bind, DNA Pol III inh)
O=c1cc(-c2ccccc2O)oc2c1ccc1ccccc12	none
CCOC(=O)c1sc(NC(=O)CSc2nnc(Cc3ccccc3)o2)c(C#N)c1C	Tau filament bind 20µM
COc1ccc([C@@H]2CNC(=O)C2)cc1OC1CCCC1	Tau filament bind inconclusive
CCCCc1ccc(Nc2nc(CCC)cc(=O)[nH]2)cc1	none
FC(F)(F)c1cc(CN2CCC3(CCNCC3)CC2)cc(C(F)(F)F)c1	Tau filament bind 12.6µM
CC(N=Cc1cccc(O)c1O)c1ccccc1 (stereo not drawn)	Tau filament bind 12.6µM
Cc1ccccc1OCCCC(=O)Nc1ccc(N2CCOCC2)cc1	Tau filament bind 3.16µM
Cc1cc(C)cc(OCC(=O)Nc2ccc(N3CCCC3)cc2)c1	none (no result: Hsp90 Hop PPI, YjeE inh, Tau filament bind, DNA Pol III inh)
Oc1c(C(Nc2nc3ccccc3s2)c2ccco2)ccc2cccnc12 (stereo not drawn)	Hsp90 Hop PPI inconclusive
O=C(O)c1cccnc1C(=O)O	Hsp90 Hop PPI 3.16µM, Tau filament bind inconclusive
CCOC(=O)C1CCCN(C(=O)c2cnn3c(C(F)(F)F)cc(-c4ccccc4)nc23)C1 (stereo not drawn)	Hsp90 Hop PPI inconclusive, Tau filament bind 12.6µM
O=C(CC(=O)c1cc(Cl)ccc1O)c1ccccc1	Tau filament bind 25.1µM
NCCCCCCCCCCNS(=O)(=O)c1cccc2c(Cl)cccc12	none
O=C(O)COc1cccc(-c2ocnc2-c2nc(-c3ccccc3)c(-c3ccccc3)o2)c1	Tau filament bind inconclusive
O=C(c1cc2nc3c(c(C(F)(F)F)n2n1)CCc1ccccc1-3)N1CCN2CCCC2C1 (stereo not drawn)	Hsp90 Hop PPI inconclusive, Tau filament bind 12.6µM
COc1ccc2[nH]cc(CCNc3nc(-c4cccnc4)nc4ccccc34)c2c1	Tau filament bind 25.1µM
Oc1ccc(COCc2ccccc2)c2cccnc12	Hsp90 Hop PPI 25µM
COc1ccc2[nH]cc(CCNc3ccnc(-c4ccccc4C)n3)c2c1	Hsp90 Hop PPI inconclusive, Tau filament bind 15.8µM
O=C(Nc1ccc2c(c1)OCO2)c1cnn2c(C(F)(F)F)cc(-c3ccco3)nc12	Tau filament bind 0.5µM
O=C1c2c(O)ccc(O)c2C(=O)c2c(NCCNCCO)ccc(NCCNCCO)c21	Hsp90 Hop PPI 15.8µM!, YjeE inh 79.4µM!, Tau filament bind 3.98µM, DNA Pol III inh 1µM
COc1cc(NC(=O)c2ccccc2)cc(OC)c1	Tau filament bind 10µM
O=c1cc(-c2ccc(O)cc2O)oc2ccccc12	Tau filament bind inconclusive
